High-throughput results (PubChem)
Marburg entry inh: Marburg virus entry inhibition; Marburg virus pseudotyped entry inhibition, cell reporter; Potency, µM (doses to about 37.8 µM), for the others: at the highest dose activity change, negative = inhibition, hits mostly inhibitors; actives 1.8% (n = 300,000); AID 540276; calls by dose curve; tested in HEK293 cells; also: potency is read from the fitted curve at half-maximal effect
Pf growth 48h: inhibits P. falciparum growth in the first generation, 48 h; P. falciparum luciferase growth in erythrocytes, 48 h; Potency, µM (highest dose often 28.7 µM), inactives show at the highest dose activity change, negative = inhibition, usual class: inhibitors; actives 5.9% (n = 310,000); AID 504832; also: potency is read from the fitted curve at half-maximal effect
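Luciferase-expressing P. falciparum in infected erythrocytes (2% hematocrit, 0.1% parasitemia final) in RPMI 1640/0.5% Albumax were exposed to compound for 48 hours at 37 C, 5% CO2; growth read as luminescence.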
Pf growth 96h: inhibits malaria parasite growth, 96 h. Potency, µM (titrated, usually from 28.7 µM), without a hit: at the highest dose activity change, negative = inhibition, hits mostly inhibitors. actives 6.9% (n = 320,000). P. falciparum luciferase reporter growth, 96 h; also: potency is read from the fitted curve at half-maximal effect
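96 h incubation, 37 C, 5% CO2, of luciferase-reporter P. falciparum-infected RBCs (2% hematocrit, 0.05% parasitemia final) with test compounds; endpoint luminescence.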
Lassa entry inh: blocks Lassa virus binding to or entry into cells. Lassa virus pseudotype entry inhibition, cell reporter. Potency, µM (doses to about 37.9 µM), for inactives: at the highest dose activity change, negative = inhibition, hits mostly inhibitors. actives 1.2% (n = 300,000); calls by dose curve; tested in HEK293 cells; also: potency is read from the fitted curve at half-maximal effect; nearly all actives have a fitted effect of over 50% in size
HCMV inh: human cytomegalovirus inhibition; HFF cells, HCMV-luciferase reporter, 72 h; stronger effect = lower value; actives 4.5% (n = 410,000); activity change, negative = inhibition, % at 57.5 µM; AID 1259415; in the data active = activity change below about -60%; inconclusive = no clear call, values can overlap the other calls; inactive = above about -39%
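Two-dose cell screen: HFF monolayers treated with compounds and infected with luciferase-expressing HCMV at 1 PFU/cell, 72 h at 37C, then lysed for luciferase measurement.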
HCV inh: blocks hepatitis C virus. Huh7.5.1 HCVcc-Cre infection, luciferase reporter, 44 h. actives 3.4% (n = 340,000). Potency, µM (series often up to 41.8 µM), without a hit: at the top dose activity change, negative = inhibition, hits mostly inhibitors; also: potency is read from the fitted curve at half-maximal effect
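Cells (1,000/well) were plated 4 h before compound, then infected with HCVcc-Cre virus (~0.5 moi). After 44 h further culture, infection was read as luciferase luminescence following a 15 min substrate incubation at room temperature.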
Numbers without * were called inactive; ? = inconclusive; . = no result shown; [ ] = another dose, or the depositor's remark. Most compounds without a hit are left out; they make up all but 14% or so of the library. Unless noted, calls follow the shape of the dose curve; as a rule, active = well fitted inhibition curve with a large enough effect; inconclusive = small, poorly fitted or top-dose-only effect, or another doubt; inactive = no such curve, though single readings can be large or run the other way. % is scaled to controls: 0 for no effect and ±100 for the full control effect.

SMILES | Marburg entry inh | Pf growth 48h | Pf growth 96h | Lassa entry inh | HCMV inh | HCV inh
CC1CC(C)(C)N(C(=O)CSc2ccc(-c3ccc(F)cc3)nn2)c2ccccc21 (stereo not drawn) | ? | -3% | ? | -14% | -87* | -3%
Cc1ccc2c(CN3CCN(Cc4ccccc4Cl)CC3)cc(=O)oc2c1 | 3%[46.1 µM] | . | . | 1%[46.1 µM] | -30 | .
CN1CCN(c2cc(-c3cccc(C(=O)O)c3)nc3ccnn23)CC1 | . | . | . | . | -6 | .
CC[N@+]1(C)CCC[C@H](OC(=O)C(O)(c2ccccc2)c2ccccc2)C1 | 9% | . | . | . | . | .
COc1ccc(NC(=O)c2sc3nc(C)c(C(=O)Nc4ccc(C)cc4C)c(-c4ccc(C)o4)c3c2N)cc1 | 4%[46.1 µM] | . | . | -21%[46.1 µM] | -6 | .
S=C(Nc1ccc(Cl)cc1)NC1CCCCC1 | -29%[46.1 µM] | ? | -34% | ? | -30 | -10%
COCC1CN(CCc2ccc(F)cc2)S(=O)(=O)c2c(OCCN3C(=O)[C@@H]4[C@H](C3=O)[C@@H]3C=C[C@H]4C3)cccc2O1 (stereo partly drawn) | . | . | . | . | 3 | .
CCC1=C(OC(=O)N(CC)CC)N2C(=O)OC(=NCC(=O)OC)[C@]2(C)[C@H]2C1=CC[C@H]1C(=O)N(C)C(=O)[C@H]12 | . | 31% | 54% | . | 8 | 14%
COc1ccc(-c2cc(C(=O)N3CCC3)c3ccccc3n2)cc1OC | -17% | ? | -27% | 4% | 6 | 6%
CCCCn1c(-c2ccccc2)cnc1SCC(=O)NCCc1ccc(OC)c(OC)c1 | ? | 3% | 1% | ? | 14 | 11µM*
CCCNC(=O)c1ccc(COc2ccc(C(C)(C)C)cc2)o1 | ? | ? | -2% | ? | 3 | 13µM*
Cc1nn(-c2ccccc2)c(N2CCCC2)c1/C=N/NC(=S)Nc1cc(C(F)(F)F)ccc1Cl | 10% | 12µM* | 4.1µM* | 5% | -10 | ?
CCOc1ccc(-n2c(=O)c3c(C)c(C)sc3n(CC(=O)Nc3ccc(CC)cc3)c2=O)cc1 | -5%[46.1 µM] | . | . | -12%[46.1 µM] | -25 | .
CC(C)N1CCc2c(sc(NC(=O)c3ccc(S(=O)(=O)N4CCc5ccccc54)cc3)c2C(N)=O)C1 | . | 4.1µM* | 7.4µM* | . | . | 11µM*
Cc1ccc(C(=O)N2CCCCC2)cc1S(=O)(=O)N1CCCCCC1 | 10%[46.1 µM] | ? | 8.3µM* | 23%[46.1 µM] | 9 | 3%
Cc1cc(Nc2cccc(C(F)(F)F)c2)nc2ccc(NC(=O)Cc3ccc(Cl)cc3)cc12 | . | . | . | -27%[46.1 µM] | -103* | .
O=C(CCSc1nc2ccccc2s1)N/N=C/c1c(O)ccc2ccccc12 | ? | ? | 2.9µM* | ? | -99* | 3.2µM*
COc1cccc(C(=O)NCCS(=O)(=O)NC2CCCC2)c1 | 6% | -1% | 30% | 4% | -28 | 7%[8.37 µM]
CCOc1ccc(NC(=O)CC2C(=O)OCCN2CC)cc1 (stereo not drawn) | 13%[46.1 µM] | . | . | -5%[46.1 µM] | 18 | .
CC(C)NC(NC(=O)/C=C/c1ccccc1)C(Cl)(Cl)Cl (stereo not drawn) | -8%[46.1 µM] | 2% | 1µM* | 14% | 16 | 19%
N#Cc1c(-c2ccc(Cl)cc2)[nH]c2ccccc12 | . | . | . | . | -38 | .
COc1ccc(CCNc2ncnc3c2cnn3-c2cc(Cl)ccc2C)cc1 | . | . | . | ? | -61* | .
CCOc1ccc(N(CC(=O)NCc2cccs2)S(=O)(=O)c2c(C)noc2C)cc1 | 5% | . | ? | . | -60* | -17%
CCCCNC(=O)COC(=O)c1c2c(nc3ccccc13)CCC2 | -14%[46.1 µM] | ? | ? | 6% | 0 | ?
CCOC(=O)[C@]12Cc3cc(OC)ccc3[C@H]1N(C)C(=O)c1ccccc12 | . | . | . | . | 34 | .
SMILES | Marburg entry inh | Pf growth 48h | Pf growth 96h | Lassa entry inh | HCMV inh | HCV inh
O=S(=O)(Nc1cccc(-c2ccc(N3CCCCC3)nn2)c1)c1cccs1 | . | . | . | -29%[46.1 µM] | 59 | .
Cc1cccc(NC(=O)c2cccc(S(=O)(=O)N(C)c3ccccc3)c2)n1 | ? | 7.4µM* | 13µM* | ? | 39 | ?
O=C1C2=C(C(=O)c3ccccc31)C1O[C@](c3ccsc3)(Cc3ccccc31)O2 | . | 1.2µM* | 39%[5.75 µM] | . | . | .
COc1ccc(OC)c(C2CC(c3ccccc3)=NN2C(=S)Nc2ccccc2)c1 (stereo not drawn) | . | 2.3µM* | ? | . | -11 | -4%
COc1ccccc1CN(C)C[C@@H]1OCc2cnnn2CCCC(=O)N([C@H](C)CO)C[C@H]1C | . | . | . | . | 27 | .
Cc1ccc(-c2nnc(-c3ccccc3)o2)cc1 | 16µM* | 477% | ? | 10µM* | 108 | 14%
CN(Cc1ccccc1)C(=O)COC(=O)c1ccccc1SCC(=O)N1CCCC1 | -2% | -7% | 48% | 7% | -61* | 5%
Cc1ccc(C)c(NC(=O)CSc2ncc3c(n2)-c2ccccc2N(Cc2ccccc2C)S3(=O)=O)c1 | . | . | . | 20%[46.1 µM] | 4 | .
O=C1Cc2ccccc2N1c1c(Cl)cccc1Cl | -12% | -29% | 3.3µM* | 6% | -29 | 7%
COc1ccc2c(c1)CC(C(=O)Nc1ccc(OC)cc1OC)CO2 (stereo not drawn) | . | . | . | ? | 4 | .
O=C(CN1C(=O)/C(=C\c2cccc(Br)c2)Oc2ccccc21)NCC1CCCO1 (stereo not drawn) | . | ? | 13µM* | . | -20 | 3%
Cn1cc(CN2CCN(CCc3ccccc3)C(CCO)C2)cn1 (stereo not drawn) | . | 3% | 87% | . | 13 | -2%
NC(Cc1ccc(C(F)(F)F)cc1)c1csc(Nc2ccc(C(=O)c3ccccc3)cc2)n1 (stereo not drawn) | . | . | . | . | -63* | .
CCCc1nc(SCC(=O)NC2CC2)c2c(C)c(C)sc2n1 | 18%[46.1 µM] | 6% | -13% | 2%[46.1 µM] | 55 | -18%
NN=C1c2ccccc2-c2ccc(N)cc21 | ? | . | . | -10% | 13 | -27%
CC1CCCCN1C(=O)Cn1cc(C=C2C(=O)N(C)C(=O)N(C)C2=O)c2ccccc21 (stereo not drawn) | -14% | -6% | -13% | -4% | -63* | 23%
NNC(=O)Cn1c2ccccc2c2ccccc21 | 1%[46.1 µM] | 33% | 25% | 7% | 2 | 2%
COc1ccc(C(CC(=O)Nc2ccc(C)c(C)c2)N2Cc3ccccc3C2=O)cc1OC (stereo not drawn) | . | . | . | -14%[46.1 µM] | -13 | .
C=CCn1c(SCC(=O)NCCCC)nc2scc(-c3ccco3)c2c1=O | -18% | 13µM* | ? | -16% | 18 | -26%
COc1cc(NC(=S)NC(=O)c2ccccc2C)ccc1NC(=O)c1cccs1 | -17% | ? | -29% | 0% | -1 | 2µM*
COc1cccc(-n2ccn(CC(=O)Nc3ccccc3F)c(=O)c2=O)c1 | . | . | . | -9%[46.1 µM] | -14 | .
COCCCN=C1NN=C(c2cc(C)n(-c3ccccc3F)c2C)CS1 | 2.1µM* | -40% | -144% | 15µM* | ? | ?
